SW480 rerep – A quantitative high throughput screen for small molecules that induce DNA re-replication in SW480 colon adenocarcinoma cells | SW480 DNA re-replication, Hoechst DNA content imaging, 48 h | Potency, µM (series often up to 46.1 µM), most hits filed as activators | 340,000 compounds, 1.8% hits | AID 624297, 2012; further: nearly all actives have a fitted effect of over 55% in size
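Compounds, transferred as 23 nL by pin tool, were incubated with cells for 48 hr; DNA content per nucleus was then quantified by Hoechst staining and fluorescence plate imaging.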
KB-V1 cytotox – qHTS assay for MDR1-selective chemotherapeutics: Primary screen using the drug-selected MDR subline cells KB-V1; KB-V1 MDR cells viability, CellTiter-Glo, 72 h; Potency, µM (series often up to 46.1 µM), most hits filed as cytotoxic; 400,000 compounds, 3.4% hits; AID 1347076, 2019; further: nearly all actives have a fitted effect of over 60% in size
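qHTS viability screen in drug-selected KB-V1 MDR cells: 72 h compound treatment at 37 degrees C, ATP luminescence end point.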
D3 ag – qHTS of D3 Dopamine Receptor Agonist: qHTS; D(3) dopamine receptor (Homo sapiens), P35462; 410,000 compounds, 0.58% hits; AID 652048, 2013; max activation, %; D3R DiscoveRx beta-arrestin cells, luminescence, 90 min; in the data active means max activation above about 30%
Target sequence (P35462 whole entry, looked up): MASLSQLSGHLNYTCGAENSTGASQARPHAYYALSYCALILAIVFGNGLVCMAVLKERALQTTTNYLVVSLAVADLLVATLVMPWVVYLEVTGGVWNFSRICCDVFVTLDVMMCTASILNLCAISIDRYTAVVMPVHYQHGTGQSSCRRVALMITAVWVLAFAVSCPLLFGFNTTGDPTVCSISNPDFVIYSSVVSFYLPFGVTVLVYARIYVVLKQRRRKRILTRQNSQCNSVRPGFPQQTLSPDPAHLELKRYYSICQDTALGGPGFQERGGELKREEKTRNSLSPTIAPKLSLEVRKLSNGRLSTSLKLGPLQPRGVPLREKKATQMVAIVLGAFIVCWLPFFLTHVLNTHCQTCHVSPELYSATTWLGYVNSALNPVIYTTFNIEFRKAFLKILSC
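Agonist-mode cell screen: cells plated at 1500/well and incubated overnight at 37 °C, then exposed to library compounds for 90 min at 37 °C. Detection reagent was added for 30–60 min at room temperature, and luminescence was read.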
D3 antag – qHTS of D3 Dopamine Receptor Antagonist: qHTS | D(3) dopamine receptor (Homo sapiens), P35462 | D3R cells, DiscoveRx beta-arrestin luminescence, antagonist mode; stronger effect = lower value | max response, negative = inhibition, % | 360,000 compounds, 2.5% hits | AID 652054, 2013; in the data active means max response below about -50%; inconclusive means no clear call, values can overlap the other calls
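Cells plated overnight at 1500 cells/well, then exposed to library compounds with dopamine controls for 90 minutes at 37 degrees C. DiscoveRx reagent added for 30–60 minutes at room temperature; luminescence read, quantitative HTS format.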
MCF10A rerep – A quantitative high throughput screen for small molecules that induce DNA re-replication in MCF 10a normal breast cells; AID 624296, 2012; 350,000 compounds, 2.9% hits; MCF 10A DNA re-replication, Hoechst nuclear intensity, 48 h; Potency, µM (highest dose often 46.1 µM), hits mostly activators; further: nearly all actives have a fitted effect of over 50% in size
KB-3-1 tox – qHTS assay for MDR1-selective chemotherapeutics: Primary screen using the parental adenocarcinoma cell KB-3-1; KB-3-1 viability, CellTiter-Glo ATP luminescence, 72 h; Potency, µM (highest dose often 46.1 µM), most hits filed as cytotoxic; AID 1347075, 2019; 400,000 compounds, 1.4% hits; further: nearly all actives have a fitted effect of over 60% in size
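Cells are dispensed, compounds pinned in, plates held at 37 °C for 72 h, then CellTiter-Glo is added and luminescence read after 10 minutes. Cell line: parental KB-3-1 in phenol-red-free DMEM, 10% FBS.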
Hits are given with their value; - = inactive; ? = inconclusive; . = not tested or not shown; ! = not confirmed by another sample; [ ] = dose if it differs, or a comment. Compounds with a hit are over-represented: about 8.9% of the library has one in this group of screens. Unless noted, the call rests on the fitted dose curve; in most records, active means well fitted curve in the direction sought with a large enough effect; inconclusive means small, poorly fitted or top-dose-only effect, or another doubt; inactive means no such curve, though single readings can be large; an effect the other way counts as inactive or inconclusive.

SMILES	SW480 rerep	KB-V1 cytotox	D3 ag	D3 antag	MCF10A rerep	KB-3-1 tox
COCCn1nnnc1C(c1ccc(C)cc1)N1CCN(Cc2ccc3c(c2)OCO3)CC1 (stereo not drawn)	-	-	-	-	-	-
Cc1ccc(SCC(=O)Nc2ccc3oc(-c4cccc(Cl)c4)nc3c2)cc1	.	-	-	.	.	-
CC(Oc1ccccc1)C(=O)NC1CCN(Cc2ccccc2)CC1 (stereo not drawn)	-	?	-	-59	-	-
O=C(C1CCCN(S(=O)(=O)c2cccnc2)C1)N1CCN(c2ccccn2)CC1 (stereo not drawn)	-	-	-	-	-	-
C[C@@H]1CCCCO[C@@H](CN(C)S(=O)(=O)c2ccccc2)[C@@H](C)CN([C@H](C)CO)C(=O)c2cc(NS(=O)(=O)c3ccc(F)cc3)ccc2O1	.	-	-	-	.	?
COc1cccc(OCC(O)CN2CCC(CN3C(=O)c4cccc5cccc(c45)C3=O)CC2)c1 (stereo not drawn)	?	-	-	-52	?	-
Cc1ccc(OCCN2C(=O)c3ccccc3C2=O)c(C)c1	-	?	-	-	-	-
Cc1[nH]c2ccc(C(=O)O)cc2c1C	25.9µM	-	-	-	23.1µM	-
O=C(/C=C/c1ccccc1)NC(=S)NNC(=O)Cc1cccs1	?	?	-	-72	?	?
OC[C@H]1O[C@@H](O[C@H]2[C@H](O)[C@@H](O)[C@H](O)O[C@@H]2CO)[C@H](O)[C@@H](O)[C@@H]1O	.	.	-	.	.	.
O=C1c2ccccc2C(=O)C1c1ccc(Br)cc1	-	-	88!	-	-	-
C[C@H](N[C@@H](C)COc1ccccc1)[C@H](O)c1ccc(O)cc1	-	.	.	.	-	.
O=C1C(=O)N(C2CCN(C(=O)c3cccc(Cl)c3)CC2)CCN1Cc1ccc(F)cc1	.	-	-	.	.	-
Cc1ccc(NC(=O)c2ccco2)c(OCc2cc(=O)n3cc(C)sc3n2)c1	.	.	-	.	.	.
O=C(NC1CCN(Cc2ccccc2)CC1)c1cc(S(=O)(=O)N2CCOCC2)ccc1Cl	?	-	-	-	-	-
COc1ccc([N+](=O)[O-])cc1NC(=S)NC(NC(C)=O)C(Cl)(Cl)Cl (stereo not drawn)	-	-	-	-	-	-
CC1CCCCN1S(=O)(=O)c1ccc(S(=O)(=O)NCCc2ccncc2)cc1 (stereo not drawn)	-	21µM	-	-	-	-
COc1cc(SC)ccc1C(=O)NCCOc1ccc(Cl)cc1	-	21µM	-	-	-	-
COc1ccccc1/C=C/C(=O)OC(C)CN1CCOCC1 (stereo not drawn)	-	-	-	-83	-[0.0737 µM]	-
COc1ccc(-c2csc(NCCn3c(C)nc4cc(C(F)(F)F)ccc43)n2)cc1	-	-	37	-	?	-
O=C(NC(NC1CCS(=O)(=O)C1)C(Cl)(Cl)Cl)c1ccc(Br)cc1 (stereo not drawn)	-	-	-	-	-	-
CCN(CC)S(=O)(=O)c1ccc(OC(C)C)c(NC(=O)C2=COCCO2)c1	-	7.3µM	-	-	-	-
O=C(NCc1ccc2c(c1)CCN2C(=O)c1ccc(F)cc1)c1ccc(Br)o1	.	2.6µM	-	.	.	?
CC(C(=O)Nc1ccccc1-c1ccccc1)N1CCN(Cc2ccccc2)CC1 (stereo not drawn)	-	-	-	-	-	-
NC(=O)C1CCN(CC(=O)Nc2ccccc2Sc2ccc(Cl)cc2)CC1	-	-	-	-	-	-
SMILES	SW480 rerep	KB-V1 cytotox	D3 ag	D3 antag	MCF10A rerep	KB-3-1 tox
CC(C)C[C@@H](CSc1ccccc1)N1CCN(CCc2ccccc2)CCC1=O	-	?	-	-56	-	?
COc1cc(NC(=O)C2C3C=CC(C3)C2C(=O)O)c(OC)cc1Cl (stereo not drawn)	-	-	-	-86	-	-
O=C1C2C(C(=O)N1/N=C/c1ccc([N+](=O)[O-])o1)C1C=CC2C12CC2 (stereo not drawn)	?	-	-	-	16µM	-
Cc1ccc(NC(=O)CN(C)S(=O)(=O)c2cccs2)cc1F	-	15µM	-	-	-	?
Fc1ccc2nc(Nc3nc4cc5c(cc4s3)OCO5)sc2c1	-	-	-	-	?	-
Cc1ccc(-c2csc(NCCn3c(-c4ccncc4)nc4ccccc43)n2)cc1	-	21µM	51	-	-	?
O=C(NNc1nc2ccccc2s1)c1ccccc1F	-	?	-	-	?	-
COc1ccc(CCNC(=O)c2ccc3ccccc3n2)cc1	-	?	-	-	-	-
CCCCCCOc1ccc(C(=N)N(CCCC)CCCC)c2ccccc12	?	.	-	.	?	.
COc1ccccc1C(CNC(=O)c1cccc(NS(=O)(=O)c2ccc(C)c(F)c2)c1)N(C)C (stereo not drawn)	-	-	-	-	-	-
CCN1C(=O)[C@H]2[C@@H](c3ccc(-c4ccc(Cl)c(Cl)c4)c(OC)c3)N3CCCC[C@@]3(C(=O)OC)[C@H]2C1=O	-	?	-	-	-	21µM
CCOc1ccc(NC(=O)N2CCC(n3nnc4cc(C)ccc43)CC2)cc1	14.6µM	?	-	-	-	-
Cc1cc(=O)[nH]c(SCCOc2ccc(OC(C)C)cc2)n1	-	-	-	-	-	-
Fc1ccc(NC(=S)NN=C2CCCCCC2)cc1	-	-	-	-149.6	-	-
c1cnc(N2CCN(Cc3ccc4c(c3)OCO4)CC2)nc1	?	?	56!	?	-	-
CC(C)CCn1c(Oc2ccccc2F)nc2c1c(=O)n(C)c(=O)n2C	.	-	-	.	.	-
CC(=O)OC(C)OC(=O)C(C)c1ccc(-c2ccccc2)c(F)c1 (stereo not drawn)	.	.	-	.	.	.
Cc1cccc(/C=C/C(=O)c2cc(Br)ccc(=O)c2O)c1	?	?	-	-59	10µM	?
c1ccc2sc(Nc3nc4cc5c(cc4s3)OCO5)nc2c1	?	-	-	-	18µM	-
COc1ccc(CCNC(=O)C2CCC(=O)N2Cc2ccccc2Cl)cc1OC (stereo not drawn)	-	-	-	-	-	-
CN(C)C(CNC(=O)c1cccc(S(=O)(=O)N2CCN(c3ccc(F)cc3)CC2)c1)c1ccccc1 (stereo not drawn)	?	-	-	-80.6	?	?
CC(C)Cc1nc2oc3c(NCCCN4CCOCC4)ncnc3c2c2c1CCC2	?	-	-	-	-	?
COc1cccc2c1C(=O)c1c(O)c3c(c(O)c1C2=O)CC(O)(C(=O)CO)CC3OC1CC(N(C)C)C(O)C(C)O1 (stereo not drawn)	-	13µM	-	-	-	?
Cn1nc(-c2ccccc2F)c2cc(C(=O)N3CCN(c4ccccc4F)CC3)sc21	.	5.2µM	51	.	.	?
Cc1ccccc1OCCCCn1c(CCNC(=O)C(C)(C)C)nc2ccccc21	.	?	-	.	.	-
CC1(C(=O)NCc2cccs2)Cc2c(-c3ccccc3)ccnc2O1 (stereo not drawn)	.	?	-	-	.	5.8µM
N#Cc1c(-c2ccc3c(c2)OCO3)csc1N	-	?	-	-	-	?
